Assay results taken from PubChem BioAssay AID1159580 (chemical genetic matrix, 2015).
“And” between values parts separate entries of the source, which are not always exact repeats. Equal values may be shown once. About 2,000 (36%) of roughly 5,500 compounds were called active. About 18% were inconclusive and are not listed. Cut-off read from the data, not from the text of the source: active = normalized growth mostly below about 0.91 (no sharp cut-off); inconclusive = no clear call, values can overlap the other calls; inactive = mostly above about 0.92. Some of the results follow.

Experiment: chemical genetic growth profiling, strain panel (AID 1159580);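 note: tested at 20 µM; growth read once vehicle control cultures reached saturation at 30 °C; 1 = growth at the plate median or of vehicle wells; lower values mean less growth of the strain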
Conditions: S. cerevisiae deletion strains, growth OD
[1] = locus YHR030C, strain SLT2, active compounds read low
[2] = locus YHR079C, strain IRE1, active compounds read low
[3] = locus YJL095W, strain BCK1, active compounds read low
[4] = locus YJR066W, strain TOR1, active compounds read low
[5] = locus YLR113W, strain HOG1, active compounds read low
[6] = locus YNL183C, strain NPR1, active compounds read low
[7] = locus YOR231W, strain MKK1, active compounds read low
[8] = locus YPL256C, strain CLN2, active compounds read low

Measured: normalized growth

NCC[C@@H](O)C(=O)N[C@@H]1C[C@H](N)[C@@H](O[C@H]2O[C@H](CN)[C@@H](O)[C@H](O)[C@H]2O)[C@H](O)[C@H]1O[C@H]1O[C@H](CO)[C@@H](O)[C@H](N)C1O (some centres undefined)
inactive: locus YAL013W, strain DEP1, active compounds read low 0.974 | locus YAL021C, strain ccr4, active compounds read low 1.02 | locus YAL026C, strain drs2, active compounds read low 1.02 | locus YAL030W, strain snc1, active compounds read low 1.04 | locus YBL061C, strain skt5, active compounds read low 1.03 | locus YBR009C, strain hhf1, active compounds read low 1.03 | locus YBR021W, strain FUR4, active compounds read low 0.96 | locus YBR023C, strain chs3, active compounds read low 1.04 | locus YBR171W, strain sec66, active compounds read low 1.04 | locus YBR229C, strain ROT2, active compounds read low 0.999 | locus YBR231C, strain swc5, active compounds read low 1.04 | locus YBR279W, strain paf1, active compounds read low 1.03 | locus YCL011C, strain gbp2, active compounds read low 1.03 | locus YCL016C, strain dcc1, active compounds read low 1.04 | locus YCL029C, strain bik1, active compounds read low 1.02 | locus YCL061C, strain MRC1, active compounds read low 1.02 | locus YCL069W, strain vba3, active compounds read low 1.04 | locus YCR088W, strain abp1, active compounds read low 1.03 | locus YDL005C, strain med2, active compounds read low 1.04 | locus YDL035C, strain GPR1, active compounds read low 0.986 | locus YDL040C, strain nat1, active compounds read low 1.04 | locus YDL074C, strain BRE1, active compounds read low 0.983 | locus YDL101C, strain DUN1, active compounds read low 0.999 | locus YDL185W, strain tfp1, active compounds read low 1.02 | locus YDL192W, strain arf1, active compounds read low 1.01 | locus YDR001C, strain nth1, active compounds read low 1.02 | locus YDR069C, strain doa4, active compounds read low 1.03 | locus YDR101C, strain arx1, active compounds read low 0.998 | locus YDR137W, strain rgp1, active compounds read low 1.04 | locus YDR159W, strain sac3, active compounds read low 1.05 | locus YDR162C, strain NBP2, active compounds read low 1.01 | locus YDR195W, strain ref2 1.08 | locus YDR297W, strain sur2, active compounds read low 1.03 | locus YDR318W, strain mcm21, active compounds read low 1.01 | locus YDR334W, strain swr1, active compounds read low 1.01 | locus YDR335W, strain msn5, active compounds read low 1.04 | locus YDR388W, active compounds read low 1.01 | locus YDR392W, strain spt3, active compounds read low 1.06 | locus YDR502C, strain sam2, active compounds read low 1.01 | locus YEL003W, strain gim4, active compounds read low 1.03 | locus YEL037C, strain rad23, active compounds read low 1.03 | locus YEL061C, strain CIN8 (second series), active compounds read low 1.04 | locus YEL061C, strain CIN8, active compounds read low 1 | locus YER015W, strain faa2, active compounds read low 1.03 | locus YER016W, strain bim1, active compounds read low 1 | locus YER110C, active compounds read low 1.03 | locus YER111C, strain swi4, active compounds read low 1.03 | locus YER155C, strain BEM2 (second series), active compounds read low 1.02 | locus YER155C, strain BEM2, active compounds read low 1.01 | locus YER167W, strain BCK2, active compounds read low 0.986 | locus YFR010W, strain ubp6, active compounds read low 1.05 | locus YGL078C, strain dbp3, active compounds read low 1 | locus YGL086W, strain mad1, active compounds read low 1 | locus YGL167C, strain pmr1, active compounds read low 1.03 | locus YGL173C, strain kem1, active compounds read low 1.04 | locus YGL227W, strain vid30, active compounds read low 1.05 | locus YGL240W, strain doc1, active compounds read low 1.01 | locus YGL248W, strain PDE1, active compounds read low 0.999 | locus YGL253W, strain hxk2, active compounds read low 1.02 | locus YGR078C, strain PAC10, active compounds read low 0.997 | locus YGR135W, strain pre9, active compounds read low 0.988 | locus YGR252W, strain gcn5, active compounds read low 0.944 | locus YHR013C, strain ard1, active compounds read low 1.04 | locus YHR027C, strain rpn1, active compounds read low 1.03 | [1] 1.01 and 1.02 | locus YHR079C, strain IRE1 (second series), active compounds read low 1.02 | [2] 1.03 | locus YHR094C, strain hxt1, active compounds read low 1.03 | locus YHR129C, strain ARP1, active compounds read low 1.01 | locus YHR142W, strain chs7, active compounds read low 1.06 | locus YHR200W, strain rpn10, active compounds read low 1.02 | locus YIL066C, strain RNR3, active compounds read low 1 | locus YIL073C, strain SPO22, active compounds read low 1.19 | locus YIL125W, strain kgd1, active compounds read low 1.01 | locus YIR030C, strain dcg1, active compounds read low 1.03 | locus YJL092W, strain hpr5, active compounds read low 1.03 | locus YJL095W, strain BCK1 (second series), active compounds read low 1 | [3] 0.999 and 1.02 | locus YJL115W, strain asf1, active compounds read low 1.04 | locus YJL129C, strain trk1, active compounds read low 1.07 | locus YJL134W, strain LCB3, active compounds read low 1.01 | locus YJL154C, strain vps35, active compounds read low 1.03 | locus YJL164C, strain tpk1, active compounds read low 1.01 | locus YJL166W, strain qcr8, active compounds read low 1.03 | locus YJL168C, strain set2, active compounds read low 1.01 | locus YJL187C, strain SWE1 (second series), active compounds read low 0.999 | locus YJL187C, strain SWE1, active compounds read low 1.03 | locus YJR043C, strain POL32, active compounds read low 0.983 | [4] 0.975 | locus YJR075W, strain HOC1, active compounds read low 0.995 | locus YKL009W, strain mrt4, active compounds read low 1.02 | locus YKL068W, active compounds read low 1.01 | locus YKL085W, strain MDH1 (second series), active compounds read low 1.01 | locus YKL085W, strain MDH1, active compounds read low 1.01 | locus YKL160W, strain elf1, active compounds read low 1.01 | locus YKR001C, strain vps1, active compounds read low 1.01 | locus YKR026C, strain gcn3, active compounds read low 1.07 | locus YKR091W, strain srl3, active compounds read low 1.01 | locus YLL001W, strain dnm1, active compounds read low 1.02 | locus YLL026W, active compounds read low 1.01 | locus YLL041C, strain sdh2, active compounds read low 1.03 | locus YLR027C, strain aat2, active compounds read low 1.02 | locus YLR039C, strain RIC1, active compounds read low 1.04 | locus YLR058C, strain SHM2, active compounds read low 1.01 | locus YLR102C, strain apc9, active compounds read low 1.01 | [5] 1.03 | locus YLR221C, strain rsa3, active compounds read low 1.01 | locus YLR258W, strain gsy2, active compounds read low 1.02 | locus YLR262C, strain YPT6 (second series), active compounds read low 1.03 | locus YLR262C, strain YPT6, active compounds read low 1.04 | locus YLR268W, strain sec22, active compounds read low 1.04 | locus YLR320W, strain mms22, active compounds read low 1.03 | locus YLR330W, strain CHS5, active compounds read low 1.01 | locus YLR342W, strain FKS1 (second series), active compounds read low 0.966 | locus YLR342W, strain FKS1, active compounds read low 1.03 | locus YLR357W, strain rsc2, active compounds read low 1.09 | locus YLR370C, strain arc18, active compounds read low 1.03 | locus YLR371W, strain rom2, active compounds read low 1.01 | locus YLR384C, strain iki3, active compounds read low 1.03 | locus YLR418C, strain cdc73, active compounds read low 1.01 | locus YML016C, strain PPZ1, active compounds read low 1.01 | locus YML032C, strain rad52, active compounds read low 1.01 | locus YML120C, strain ndi1, active compounds read low 1.02 | locus YML124C, strain tub3, active compounds read low 1.01 | locus YMR058W, strain fet3, active compounds read low 1.04 | locus YMR078C, strain ctf18, active compounds read low 1.02 | locus YMR125W, strain sto1, active compounds read low 1.06 | locus YMR129W, active compounds read low 1.03 | locus YMR205C, strain PFK2, active compounds read low 1.05 | locus YMR223W, strain ubp8, active compounds read low 1.01 | locus YMR231W, strain pep5, active compounds read low 1.03 | locus YMR263W, strain SAP30, active compounds read low 1 | locus YMR307W, strain GAS1, active compounds read low 0.921 | locus YNL067W, strain RPL9B, active compounds read low 0.992 | locus YNL071W, strain lat1, active compounds read low 1.02 | locus YNL153C, strain GIM3, active compounds read low 0.996 | [6] 0.952 | locus YNL209W, strain ssb2, active compounds read low 1.02 | locus YNL233W, strain BNI4, active compounds read low 1.02 | locus YNL248C, strain rpa49, active compounds read low 0.984 | locus YNL250W, strain rad50, active compounds read low 1.01 | locus YNL271C, strain bni1, active compounds read low 1.02 | locus YNL298W, strain CLA4, active compounds read low 1.02 | locus YNL307C, strain MCK1, active compounds read low 1.02 | locus YNL322C, strain KRE1 (second series), active compounds read low 1.04 | locus YNL322C, strain KRE1, active compounds read low 1.01 | locus YNR049C, strain mso1, active compounds read low 1.03 | locus YNR052C, strain pop2, active compounds read low 1.02 | locus YOL006C, strain TOP1, active compounds read low 0.932 | locus YOL012C, strain htz1 0.906 | locus YOL147C, strain pex11, active compounds read low 1.02 | locus YOR001W, strain rrp6, active compounds read low 1.05 | locus YOR061W, strain CKA2, active compounds read low 1.01 | locus YOR069W, strain VPS5, active compounds read low 1.01 | locus YOR070C, strain gyp1, active compounds read low 1.03 | locus YOR080W, strain dia2, active compounds read low 1.05 | locus YOR083W, strain WHI5, active compounds read low 1.02 | locus YOR106W, strain vam3, active compounds read low 1.04 | locus YOR136W, strain idh2, active compounds read low 1.02 | locus YOR144C, strain elg1, active compounds read low 1.02 | locus YOR184W, strain ser1, active compounds read low 1.03 | [7] 1 | locus YOR265W, strain rbl2, active compounds read low 1.04 | locus YOR270C, strain vph1, active compounds read low 1.05 | locus YOR290C, strain snf2, active compounds read low 1.04 | locus YOR316C, strain cot1, active compounds read low 1.02 | locus YPL051W, strain arl3, active compounds read low 1.02 | locus YPL078C, strain atp4, active compounds read low 1.03 | locus YPL106C, strain sse1, active compounds read low 1.07 | locus YPL240C, strain hsp82, active compounds read low 1.02 | [8] 1.04 | locus YPR119W, strain clb2, active compounds read low 1.01 | locus YPR141C, strain kar3, active compounds read low 1.01 | locus YPR163C, strain tif3, active compounds read low 1.02 | locus YPR167C, strain met16, active compounds read low 1.02 | strain wtn01, active compounds read low 1.01

NC(=O)CC[C@H](N)C(=O)O
inactive: [1] 0.98 | [2] 0.977 | [3] 0.965 | [4] 0.941 | [5] 0.976 | [6] 0.954 | [7] 0.98 | [8] 0.972
